The results in this text go back to PubChem BioAssay AID1209 (Sanford-Burnham Center for Chemical Genomics, 2008).

Hit rate of the full screen: of about 190,000 compounds, about 810 (0.43%) were called active. For the sample, actives were picked, then their nearest neighbours and some compounds at random. Unmarked numbers belong to inactive results. Cut-off read from the data, not from the text of the source: active = inhibition above about 50%; inactive = the rest.

The target in this assay is Mannose-6-phosphate isomerase (Homo sapiens) (UniProt P34949). Briefly: MPI enzyme activity inhibition – biochemical, fluorescence intensity, coupled assay, primary screen (AID 1209).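 Note: plate controls were DMSO vehicle for no effect and wells lacking substrate for full effect.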 The note with it: purified PMI enzyme, at 20 µM, hits give high values.
Sequence of Mannose-6-phosphate isomerase (Homo sapiens) (P34949 whole entry, looked up): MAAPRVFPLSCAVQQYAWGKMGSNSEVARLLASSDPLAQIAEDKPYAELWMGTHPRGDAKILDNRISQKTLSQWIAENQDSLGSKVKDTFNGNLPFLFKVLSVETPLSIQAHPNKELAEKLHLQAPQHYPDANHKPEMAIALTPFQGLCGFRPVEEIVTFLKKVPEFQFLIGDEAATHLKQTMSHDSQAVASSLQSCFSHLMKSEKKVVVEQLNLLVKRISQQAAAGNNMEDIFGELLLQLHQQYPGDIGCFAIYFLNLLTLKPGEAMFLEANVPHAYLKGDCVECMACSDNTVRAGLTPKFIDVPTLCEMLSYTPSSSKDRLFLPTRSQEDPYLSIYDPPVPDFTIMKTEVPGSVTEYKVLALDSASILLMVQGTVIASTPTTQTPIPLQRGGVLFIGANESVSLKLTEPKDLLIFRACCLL
A word on the inhibition: it is the change of the read-out against control, counted positive when it falls. With `CCOc1ccc(N2C(=O)CCC2=O)cc1`, the inhibition is 6.4%.

For `CCOC(=O)NC(=O)/C(C#N)=C\c1ccccc1`, the inhibition was 52.6% (active).

Consider `CCn1c(SCC(=O)NC2CCS(=O)(=O)C2)nnc1-c1ccccc1` (configuration not stated), for which the inhibition was -4.5%.

In the case of `COC(=O)c1cccc(NC(N)=S)c1`, the inhibition is -7.9%.

In the case of `O=C(Nc1cnn(Cc2ccc(F)cc2)c1)C(c1ccccc1)c1ccccc1`, the inhibition was 16%.

As to `O=C(NCc1ccccc1)c1cccc(OCC(=O)N2CCN(C(=O)c3ccco3)CC2)c1`, the inhibition is 2%.

As for `O=c1cc(-c2ccc(O)cc2)oc2cc(O)c(C3OC(CO)C(O)C(O)C3O)c(O)c12` (configuration not stated), the inhibition is 7.9%.

For the molecule `Cc1cc2oc(=O)cc(CN3CCCc4ccccc43)c2cc1C`, the inhibition was -11.2%.

For the molecule `COc1c(/C=N/Nc2ccc([N+](=O)[O-])cc2[N+](=O)[O-])c(C)nn1-c1ccccc1`, the inhibition is 8.9%.

For the molecule `Cn1cccc1CC(=O)N/N=C/c1cccc2ccccc12`, the inhibition is 4.2%.

For the molecule `CCC1(c2ccccc2)NC(=O)N(Cc2ccc(C(=O)OC)cc2)C1=O` (configuration not stated), the inhibition is 4.1%.

Consider `CCN(CC)C(=S)SSC(=S)N(CC)CC`, for which the inhibition is -2.4%.

As to `Cc1cc(C)c2nc3s/c(=C/c4ccccc4)c(=O)n3c2c1`, the inhibition is 57.6% (active).

For `Cc1cc(C)n(C(=O)c2ccncc2)n1`, the inhibition is 6.1%.

Take `O=C(CSc1nc2ccc(Cl)cc2[nH]1)NCc1ccco1`: the inhibition is 1.5%.

Regarding `COC(=O)Cc1c(C(=O)OC)nnn1-c1cccc(C(F)(F)F)c1`, the inhibition is 75.8% (active).

As to `O=C1COc2ccc(C(=O)/C=C/c3ccccc3)cc2N1`, the inhibition was 7.8%.

With `Clc1ccc(-c2ccc(/C=N/Nc3cc(N4CCOCC4)nc(N4CCOCC4)n3)o2)cc1`, the inhibition was 47.2%.

Consider `COCCN=c1scc(-c2ccco2)n1/N=C/c1ccc(O)c(O)c1O`, for which the inhibition is 69.7% (active).

Take `O=[N+]([O-])C1=CC=C2C(=NC3(CCCCC3)N2O)C1=NCCc1ccccc1`: the inhibition is 62.9% (active).

As for `O=C(Cc1csc(N2CCOCC2)n1)N/N=C/c1cccc(O)c1`, the inhibition was 3.3%.

On to `CC(=O)Nc1cccc(C(=O)O)n1`, for which the inhibition was 6.7%.

Turning to `Cc1cccc(-n2ccnc2SCC(=O)N2CCCc3ccccc32)c1C`, the inhibition is 5.4%.

`N#Cc1cn(CCOC(=O)c2cccc(C(F)(F)F)c2)c(=O)[nH]c1=O`: the inhibition was 4.3%.

As for `Cc1ccccc1N=Cc1c(O)n(-c2nccs2)c(=O)c2ccccc12`, the inhibition was 0.5%.

On to `O=S(=O)(Nc1cc(Sc2cccc3cccnc23)c(O)c2ccccc12)c1ccccc1`, for which the inhibition is 9.2%.

`CCCc1cc(=O)[nH]c(SCc2ccccc2)n1`: the inhibition is 13.6%.

For the molecule `O=C(c1cnn2c(C(F)F)cc(C3CC3)nc12)N1CCCC1`, the inhibition was -5.5%.

For the molecule `N#Cc1c2ccc(OCC(N)=O)cc2n2ccccc12`, the inhibition was 65.3% (active).

For `COc1ccc(/C=N/NC(=O)c2nn(-c3ccc(C)c(C)c3)c(=O)c3ccccc23)cc1`, the inhibition is 13.2%.

As to `Cc1ccc(OCc2n[nH]c(=S)n2N)cc1C`, the inhibition was 1.5%.

Consider `COCc1cc(CN2CCCC2)c(O)c2ncccc12`, for which the inhibition was 41%.

`CC1(C)OC(=O)C(=Cc2ccc(-c3ccc(Cl)c(C(=O)O)c3)o2)C(=O)O1`: the inhibition is -12.1%.

As to `O=C(NCc1ccccn1)c1ccc(N2CCCC2)c([N+](=O)[O-])c1`, the inhibition is -10.4%.

In the case of `COc1ccc(C(=O)NCc2ccccc2)cc1Br`, the inhibition is 1.4%.

`O=C(Nc1nc(-c2ccncc2)cs1)C1COc2ccccc2O1` (configuration not stated): the inhibition was 61.7% (active).

With `Cc1cccc(N2C(=O)CC(Sc3ncn[nH]3)C2=O)c1` (configuration not stated), the inhibition is 34.7%.

`C/C(=C\C(=O)c1cccnc1)Nc1ccc(O)cc1`: the inhibition is 42.8%.

Consider `C=CCn1c(SCc2c(F)cccc2Cl)nnc1-c1ccco1`, for which the inhibition was -6.5%.

For `Nc1c2c(nc3ccc(Br)cc13)N(c1ccccc1)CC2`, the inhibition was 17%.

`CCC(C)(C)c1ccc(OCCN2C(=O)NC(C)(C)C2=O)cc1`: the inhibition is 7.4%.

Take `CCOc1ccccc1NC(=O)NCc1cccnc1`: the inhibition is 0.3%.

As to `COc1ccc2[nH]c(=S)[nH]c2c1`, the inhibition is 16.4%.

Regarding `CC1CCCN(C(=S)SCC(=O)c2cc(Br)cc(Br)c2O)C1` (configuration not stated), the inhibition is 66.4% (active).

As to `Oc1ccc(F)c2cccnc12`, the inhibition is 50.9% (active).

As for `CCc1ccc(NC(=S)Nn2cnnc2)cc1`, the inhibition is 54.2% (active).

As to `Cc1ccc(-c2nnc3sc(C4COc5ccccc5O4)nn23)cc1` (configuration not stated), the inhibition is 3.9%.

With `CCOC(=O)c1c(C)oc2c1c(C(c1ccncc1)N1CCOCC1)c(O)c1ccccc12` (configuration not stated), the inhibition was 21%.

On to `Cn1cc2ccc(N)cc2n1`, for which the inhibition is 72.9% (active).

`COc1ccccc1NS(=O)(=O)c1cc(NC(=O)Nc2ccccc2)ccc1N1CCCCC1`: the inhibition was 14.8%.

In the case of `O=C(CCN1CCCC1Cc1ccccc1)c1ccc2c(c1)OCCO2` (configuration not stated), the inhibition is 50.8% (active).

For `CCN1CCN(CCCNC(=O)C(=O)c2c(C)[nH]c3ccccc23)CC1`, the inhibition was -6.7%.

On to `O=C(O)c1ccc(Nc2ncnc3c2cnn3Cc2ccccc2)cc1`, for which the inhibition is 7.1%.

In the case of `Cc1ccc(N=c2ssnc2Cl)cc1`, the inhibition was 75.1% (active).

Turning to `COc1ccc(/C=N/NC(=O)c2ccc(N)cc2)cc1Cn1cc([N+](=O)[O-])cn1`, the inhibition was 2.9%.

Regarding `COc1cc(N=C(N)N=C(N)N)cc(OC)c1`, the inhibition is -0.7%.

With `Nc1cc2nn(-c3ccccc3)nc2cc1Cl`, the inhibition was 69.4% (active).

As for `Cc1ccc(NC(=O)CN(C)S(=O)(=O)c2cccc3cccnc23)cc1`, the inhibition is 11.9%.

For `COC(=O)[C@H](CC(C)C)NC(=O)CCc1nnc(COc2ccccc2)o1`, the inhibition was -1.7%.

On to `COc1cccc(N2CCN(c3c4c(nc5ncnn35)CCC4)CC2)c1`, for which the inhibition is -1.8%.

Turning to `Cc1ccc(S(=O)(=O)N2CCCC(C(=O)NCc3cccnc3)C2)cc1Cl` (configuration not stated), the inhibition is 12.2%.

As to `C=CCn1c(COc2ccc3c(c2)CCCC3)nnc1SCC(=O)Nc1cccc(SC)c1`, the inhibition was 15%.

With `O=S(=O)(c1ccc(Cl)cc1)c1cnc2ccccc2n1`, the inhibition was -6.4%.

`O=C(O)/C=C/C(=O)c1ccc2c(c1)NC(=O)CO2`: the inhibition is 64.4% (active).

In the case of `S=c1[nH]nc(C2CCCCC2)n1/N=C/c1ccco1`, the inhibition was -1.6%.

For the molecule `COc1ccccc1OCCOCCOc1ccc(C)cc1Br`, the inhibition is 11.4%.

For `COc1ccccc1NS(=O)(=O)c1cc(NC(=O)CCC2CCCC2)ccc1N1CCOCC1`, the inhibition was 2.1%.

For the molecule `Nc1nnc(SCc2ccccc2F)n1-c1ccccc1`, the inhibition is 3.6%.

Turning to `CC1=C(C)/C(=N\OC(=O)/C=C/c2ccccc2)C=CC1=O`, the inhibition was 7.2%.

`CCN(CC)S(=O)(=O)c1ccc(N2CCCC2)c(NS(=O)(=O)c2ccc(OC)cc2)c1`: the inhibition was -1.6%.

On to `O=C(CNc1cccc2ccccc12)c1ccc([N+](=O)[O-])cc1`, for which the inhibition was 25.3%.

As to `CCOC(=O)COc1ccc(S(=O)(=O)NCC2CCCO2)cc1` (configuration not stated), the inhibition is -1.8%.

With `COc1ccccc1NC(=S)N1CCC(C(=O)c2ccc(F)cc2)CC1`, the inhibition was 1.3%.

Regarding `C=CCNc1nc(NCc2ccccc2)c(C#N)c2c1CN(C)CC2`, the inhibition is 54.4% (active).

Take `COc1ccc(-c2cc(=O)c3c(O)c(OC)c(O)cc3o2)cc1`: the inhibition is 0.6%.

Regarding `CCCCCn1c(NC(=O)c2ccco2)c(S(=O)(=O)c2ccc(C)cc2)c2nc3ccccc3nc21`, the inhibition is 20%.

Turning to `COCCCNC(=S)N/N=C/c1ccc(N(C)C)cc1`, the inhibition was 1%.

With `O=C(NNC(=O)C1CCCN(S(=O)(=O)c2cccc(F)c2)C1)C1CC1` (configuration not stated), the inhibition is 6.8%.

As to `COc1ccc(C(=O)CNc2ccccc2CO)cc1`, the inhibition is -10.5%.

As to `Cc1cccc(Nc2ncnc3c2cnn3C)c1`, the inhibition was 10.3%.

As for `O=C(NC1CCCCC1)C(=S)N1CCOCC1`, the inhibition was 10.9%.

On to `O=C(c1ccc(C(=O)N2CCCc3ccccc32)s1)N1CCCc2ccccc21`, for which the inhibition was -2.1%.

Consider `CC(=O)Nc1ccc(NC(=S)Nc2ccc(F)cc2)cc1`, for which the inhibition was 3.2%.

Consider `COc1cccc(C(=O)NC(C)C(c2cccs2)N2CCN(C)CC2)c1` (configuration not stated), for which the inhibition is 4.2%.

On to `COc1ccc2nc(NNC(=O)C3COc4ccccc4O3)sc2c1` (configuration not stated), for which the inhibition is -43.9%.

As for `COc1cc2c(cc1OC)CC(=O)N(C)CC2`, the inhibition is 3.4%.

On to `CN(C)/C=C1\C(=O)N(c2ccc([N+](=O)[O-])cc2)N=C1c1ccccc1`, for which the inhibition was 24.5%.

Regarding `COc1cc(OC)cc(C(=O)N[C@H](C(=O)Nc2nnc(C3CC3)s2)C(C)C)c1`, the inhibition was 11.7%.

As for `COc1ccc2nc(S(=O)Cc3ncc(C)c(OC)c3C)[nH]c2c1` (configuration not stated), the inhibition was 72.5% (active).

As for `c1ccc(CNc2ncnc3nc[nH]c23)nc1`, the inhibition was 8.8%.

`O=c1c2ccccc2sn1-c1cc(S(=O)(=O)N2CCOCC2)ccc1N1CCCC1`: the inhibition is 92.7% (active).

As for `COc1ccc(C(=O)Nc2ccc3c(c2)nc(CN2CCCC2)n3C)cc1`, the inhibition was 9.7%.

In the case of `FC(F)(F)c1cccc(NC(=S)N2CCN(c3ccccn3)CC2)c1`, the inhibition was -17%.

Regarding `CCOc1ncccc1C(=O)OCC(=O)c1cc(OC)ccc1OC`, the inhibition is -1.1%.

In the case of `Oc1c(C=Nc2cccc3nsnc23)ccc2ccccc12`, the inhibition was 70.7% (active).

In the case of `CS(=O)(=O)N(CC(=O)NC1CC1)c1cccc(F)c1`, the inhibition was 6.9%.

Take `O=C(NC(Cc1c[nH]c2ccccc12)C(=O)N/N=C/c1ccc(Cl)cc1)c1cccs1` (configuration not stated): the inhibition was 18.1%.
